Assay results reported in PubChem BioAssay AID763 (NMMLSC, 2007).

molecular target: fMet-Leu-Phe receptor (Homo sapiens) (UniProt P21462); assay: FPR1 fluorescent ligand binding inhibitors, SAR follow-up, selectivity assay for FPRL1 ligand SAR project, cell-based, single concentration (AID 763); conditions: FPR1-expressing cells, active compounds read high; at 5.4 µM unless noted
Sequence (P21462 whole entry, looked up): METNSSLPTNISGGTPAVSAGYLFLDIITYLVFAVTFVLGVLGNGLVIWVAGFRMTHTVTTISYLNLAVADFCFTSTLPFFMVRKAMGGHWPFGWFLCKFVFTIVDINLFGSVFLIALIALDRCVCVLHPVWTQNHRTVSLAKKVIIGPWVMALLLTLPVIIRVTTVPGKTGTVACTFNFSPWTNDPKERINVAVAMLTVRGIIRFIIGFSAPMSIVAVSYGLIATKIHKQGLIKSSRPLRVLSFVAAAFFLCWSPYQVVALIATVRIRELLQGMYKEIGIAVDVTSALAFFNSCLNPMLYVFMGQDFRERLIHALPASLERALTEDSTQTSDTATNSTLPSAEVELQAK

inhibition, inactive:
Fc1ccc(-c2cc(C(F)(F)F)nc(N3CCN(Cc4ccccc4)CC3)n2)cc1 0% [at 5.3 µM]
CCCC(=O)Nc1cc(-c2cn3cccnc3n2)ccc1OC 0.5% [at 7.2 µM]
CCC(=O)Nc1cccc(-c2nc3ncccn3c2C)c1 5.6% [at 7.9 µM]
COc1ccc(-c2cn3cccnc3n2)cc1NC(=O)c1ccccc1Br 0.1% [at 5.3 µM]
CN1CCN(c2nc(-c3ccccc3)cc(C(F)(F)F)n2)CC1 -5.9% [at 6.9 µM]
COc1ccc(-c2cn3cccnc3n2)cc1NC(=O)Cc1cccc(C)c1 4.7% [at 6 µM]
COc1cccc(-c2cc(C(F)(F)F)nc(N3CCN(c4ccc(F)cc4)CC3)n2)c1 1.7% [at 5.1 µM]
COc1ccc(-c2cn3cccnc3n2)cc1NC(=O)c1ccc(Br)o1 0.9%
CC(=O)N1CCN(c2nc(-c3ccccc3)c3ccccc3n2)CC1 2.3% [at 6.7 µM]
O=C(O)CCCC(=O)N1CCN(c2nc(-c3ccccc3)c3cc(Br)ccc3n2)CC1 -1.2% [at 4.6 µM]
COc1ccccc1N1CCN(c2nc(-c3ccc(F)cc3)cc(C(F)(F)F)n2)CC1 -1.1% [at 5.1 µM]
COc1ccc(-c2cn3cccnc3n2)cc1NC(=O)c1ccccc1F 2.4% [at 6.1 µM]
CCOC(=O)N1CCN(c2nc(-c3ccc(OC)cc3)cc(C(F)(F)F)n2)CC1 -5.3%
COc1ccc(-c2cn3cccnc3n2)cc1NC(=O)C(C)C -8.8% [at 7.2 µM]
CCOC(=O)N1CCN(c2nc(-c3ccc(OC)c(OC)c3)cc(C(F)(F)F)n2)CC1 4.1% [at 5.1 µM]
COc1ccc(-c2cn3cccnc3n2)cc1NC(=O)c1ccc(Br)cc1 -0.1% [at 5.3 µM]
COc1ccc(C2CC(=O)c3cnc(N4CCN(Cc5ccc6c(c5)OCO6)CC4)nc3C2)c(OC)c1 (stereo not drawn) -4.7% [at 4.4 µM]
O=C1CC(c2ccco2)Cc2nc(N3CCN(Cc4ccccc4)CC3)ncc21 (stereo not drawn) 5.5% [at 5.7 µM]
COc1ccccc1-c1cc(C(F)(F)F)nc(N2CCN(c3ccccc3)CC2)n1 -10.8%
Cc1ccccc1C(=O)N1CCN(c2nc(-c3ccccc3)c3cc(Cl)ccc3n2)CC1 -3.4% [at 5 µM]
FC(F)(F)c1cc(-c2ccco2)nc(N2CCN(C(c3ccccc3)c3ccccc3)CC2)n1 0.5% [at 4.8 µM]
O=C(c1cccc(F)c1)N1CCN(c2nc(-c3ccc(F)cc3)cc(C(F)(F)F)n2)CC1 -0.1% [at 5 µM]
CCOC(=O)N1CCN(c2nc(-c3ccc(F)cc3)cc(C(F)(F)F)n2)CC1 0.3% [at 5.6 µM]
Cc1ccc2nc(N3CCN(C(=O)CCCC(=O)O)CC3)nc(-c3ccccc3)c2c1 -4.8% [at 5.3 µM]
COc1ccc(-c2cn3cccnc3n2)cc1NC(=O)CCc1ccccc1 6.4% [at 6 µM]
Fc1ccc(-c2cc(C(F)(F)F)nc(N3CCN(c4ccc(F)cc4)CC3)n2)cc1 -2% [at 5.3 µM]
O=C(N1CCN(c2nc(-c3ccccc3)c3ccccc3n2)CC1)C(F)(F)F 5.9% [at 5.8 µM]
Brc1ccc2nc(N3CCN(c4ccccc4)CC3)nc(-c3ccccc3)c2c1 0.6% [at 5 µM]
COc1ccc(-c2cn3cccnc3n2)cc1NC(=O)CSCc1ccccc1 -0.7% [at 5.5 µM]
COc1ccc(-c2cn3cccnc3n2)cc1NC(=O)Cc1ccc(Cl)cc1 8% [at 5.7 µM]
COc1ccc(-c2cn3cccnc3n2)cc1NC(=O)c1ccc(Cl)cc1 -0.5% [at 5.9 µM]
CC(C)(C)OC(=O)N1CCN(c2nc(-c3ccccc3)c3cc(Br)ccc3n2)CC1 3.5% [at 4.7 µM]
COc1ccc(-c2cn3cccnc3n2)cc1NC(=O)c1cc(Br)ccc1Cl -4% [at 4.9 µM]
